The values below come from paper PMC7862700, “An all-to-all approach to the identification of sequence-specific readers for epigenetic DNA modifications on cytosine”.

Common to all, as to assay: DAPPL (digital affinity profiling via proximity ligation, sequencing); 10 mM Tris-HCl pH 7.5, 50 mM NaCl, 1 mM DTT, 4% glycerol, room temperature, 30 min; GST-TFs on glutathione beads, 16-mer random dsDNA library, 0.1% formaldehyde crosslink after washing; high values mean tight binding
The target of one experiment is T1, FEV (Homo sapiens, UniProt Q99581 1-238).
T1 sequence: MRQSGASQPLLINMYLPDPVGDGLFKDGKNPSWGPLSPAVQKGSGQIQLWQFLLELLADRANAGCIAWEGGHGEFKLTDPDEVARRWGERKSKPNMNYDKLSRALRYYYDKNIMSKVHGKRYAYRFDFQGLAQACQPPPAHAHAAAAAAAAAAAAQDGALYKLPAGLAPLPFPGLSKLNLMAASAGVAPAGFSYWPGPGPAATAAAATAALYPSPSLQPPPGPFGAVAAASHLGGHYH
Conditions: protein: recombinant; tags: N-terminal GST; dsDNA, one strand shown. The method in brief: (§1)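 Human transcription factors carrying a GST fusion were produced in yeast, bound to glutathione beads, tagged with DNA barcodes and pooled together with a tag-only sample. Each pool was held with 200 nmole of a random double-stranded 16-mer DNA library in Tris/NaCl/DTT/glycerol buffer for 30 min at room temperature, then washed, crosslinked in 0.1% formaldehyde, proximity-ligated with BsaI/T4 ligase (1 h, 37 °C), PCR-amplified and sequenced on an Illumina NextSeq500. Binding signal is the read frequency of each hexamer for a given factor divided by its frequency in the tag-only sample.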

A further experiment has as its target ETV5 (Homo sapiens, UniProt P41161 1-510). Conditions: protein: recombinant; tags: N-terminal GST; dsDNA, one strand shown. The method in brief: as §1
The target in another experiment is HSF1 (Homo sapiens, UniProt Q00613 1-529). Conditions: protein: recombinant; tags: N-terminal GST; chain copies: 3; dsDNA, one strand shown. The essentials: as §1
A further experiment deals with T2, SPIC (Homo sapiens, UniProt Q8N5J4 1-248).
T2 sequence: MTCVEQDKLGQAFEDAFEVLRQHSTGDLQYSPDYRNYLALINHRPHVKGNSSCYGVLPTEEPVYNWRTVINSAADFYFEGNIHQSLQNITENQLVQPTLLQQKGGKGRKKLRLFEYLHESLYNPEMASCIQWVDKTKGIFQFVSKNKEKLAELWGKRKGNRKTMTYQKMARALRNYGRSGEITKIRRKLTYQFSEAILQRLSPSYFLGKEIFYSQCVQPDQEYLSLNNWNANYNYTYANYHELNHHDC
Conditions: protein: recombinant; tags: N-terminal GST; dsDNA, one strand shown. The method in brief: as §1

In another experiment the target is ELF4 (Homo sapiens, UniProt Q99607 1-663). Conditions: protein: recombinant; tags: N-terminal GST; dsDNA, one strand shown. The essentials:
as §1

Another experiment has as its target T3, ELK4 (Homo sapiens, UniProt P28324-2 1-405).
T3 sequence: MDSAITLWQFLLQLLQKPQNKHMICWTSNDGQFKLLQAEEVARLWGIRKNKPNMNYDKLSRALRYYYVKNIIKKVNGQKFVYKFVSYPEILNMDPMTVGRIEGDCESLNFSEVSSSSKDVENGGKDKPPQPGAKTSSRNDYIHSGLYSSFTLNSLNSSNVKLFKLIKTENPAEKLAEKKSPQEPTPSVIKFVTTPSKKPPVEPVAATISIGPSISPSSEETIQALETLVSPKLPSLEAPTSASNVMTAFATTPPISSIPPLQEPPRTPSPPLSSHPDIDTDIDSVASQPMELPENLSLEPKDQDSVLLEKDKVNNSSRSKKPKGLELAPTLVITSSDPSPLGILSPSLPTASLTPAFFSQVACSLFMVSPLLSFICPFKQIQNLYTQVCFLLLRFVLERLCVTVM
Conditions: protein: recombinant; tags: N-terminal GST; dsDNA, one strand shown. The essentials:
as §1

The next experiment has as its target T4, ETV2 (Homo sapiens, UniProt O00321 1-342).
T4 sequence: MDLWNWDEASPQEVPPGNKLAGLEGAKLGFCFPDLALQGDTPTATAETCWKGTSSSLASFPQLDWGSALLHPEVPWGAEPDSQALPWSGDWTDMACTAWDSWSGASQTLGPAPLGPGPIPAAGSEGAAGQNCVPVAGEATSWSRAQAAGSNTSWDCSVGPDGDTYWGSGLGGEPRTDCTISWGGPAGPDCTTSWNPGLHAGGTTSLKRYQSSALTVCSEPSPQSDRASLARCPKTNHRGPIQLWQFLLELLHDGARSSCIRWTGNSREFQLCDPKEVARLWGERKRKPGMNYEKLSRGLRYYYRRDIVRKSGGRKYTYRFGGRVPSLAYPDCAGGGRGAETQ
Conditions: protein: recombinant; tags: N-terminal GST; dsDNA, one strand shown. The essentials:
as §1

The next experiment has as its target T5, ELF3 (Homo sapiens, UniProt P78545 1-371).
T5 sequence: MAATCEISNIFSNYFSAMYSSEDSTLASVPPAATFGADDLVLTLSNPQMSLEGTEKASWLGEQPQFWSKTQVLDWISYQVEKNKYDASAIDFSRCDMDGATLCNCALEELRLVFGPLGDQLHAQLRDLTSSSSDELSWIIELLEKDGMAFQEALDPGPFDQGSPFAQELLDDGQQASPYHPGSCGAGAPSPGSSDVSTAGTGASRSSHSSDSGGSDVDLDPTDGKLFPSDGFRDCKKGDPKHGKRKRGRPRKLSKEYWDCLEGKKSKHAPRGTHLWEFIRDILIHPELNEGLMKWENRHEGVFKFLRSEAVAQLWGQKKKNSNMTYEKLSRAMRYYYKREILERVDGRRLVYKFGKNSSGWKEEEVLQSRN
Conditions: protein: recombinant; tags: N-terminal GST; dsDNA, one strand shown. The essentials:
as §1

In the next experiment the target is CRX (Homo sapiens, UniProt O43186 1-299). The following applies: protein: recombinant; tags: N-terminal GST; dsDNA, one strand shown. The essentials:
as §1

Another experiment has as its target ETV1 (Homo sapiens, UniProt P50549 1-477). The following applies: protein: recombinant; tags: N-terminal GST; dsDNA, one strand shown. The method in brief:
as §1

The next experiment has as its target T6, ERF (Homo sapiens, UniProt P50548 1-548).
T6 sequence: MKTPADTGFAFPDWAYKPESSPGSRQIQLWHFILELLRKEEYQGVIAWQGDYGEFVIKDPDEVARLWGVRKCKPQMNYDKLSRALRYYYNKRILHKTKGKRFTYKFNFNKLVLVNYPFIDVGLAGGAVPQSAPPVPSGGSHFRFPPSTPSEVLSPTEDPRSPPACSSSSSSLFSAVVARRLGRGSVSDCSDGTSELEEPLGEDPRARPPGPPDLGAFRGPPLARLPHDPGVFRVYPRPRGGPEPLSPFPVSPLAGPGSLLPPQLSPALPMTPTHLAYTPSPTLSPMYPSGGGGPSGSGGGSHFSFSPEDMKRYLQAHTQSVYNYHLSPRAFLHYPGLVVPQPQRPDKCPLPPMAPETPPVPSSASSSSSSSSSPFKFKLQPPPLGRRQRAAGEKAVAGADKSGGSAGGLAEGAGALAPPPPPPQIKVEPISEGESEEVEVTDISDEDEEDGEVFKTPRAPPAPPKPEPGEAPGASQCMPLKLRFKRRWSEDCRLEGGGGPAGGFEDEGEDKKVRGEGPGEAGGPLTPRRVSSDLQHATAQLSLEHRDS
The following applies: protein: recombinant; tags: N-terminal GST; dsDNA, one strand shown. The essentials:
as §1

In a further experiment the target is T7, ETV3L (Homo sapiens, UniProt Q6ZN32 1-361).
T7 sequence: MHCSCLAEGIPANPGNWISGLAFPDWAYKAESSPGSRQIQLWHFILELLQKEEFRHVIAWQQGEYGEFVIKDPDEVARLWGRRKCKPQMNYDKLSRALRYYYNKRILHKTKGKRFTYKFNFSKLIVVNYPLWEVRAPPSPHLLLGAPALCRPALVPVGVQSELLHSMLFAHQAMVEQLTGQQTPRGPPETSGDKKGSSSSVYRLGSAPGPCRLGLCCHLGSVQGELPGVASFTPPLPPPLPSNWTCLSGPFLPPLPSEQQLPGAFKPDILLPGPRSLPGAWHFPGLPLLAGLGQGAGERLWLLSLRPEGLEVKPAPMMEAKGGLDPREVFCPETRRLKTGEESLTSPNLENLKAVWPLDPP
Conditions: protein: recombinant; tags: N-terminal GST; dsDNA, one strand shown. The essentials:
as §1

For the next experiment, the target named is T8, ETS2 (Homo sapiens, UniProt P15036 1-469).
T8 sequence: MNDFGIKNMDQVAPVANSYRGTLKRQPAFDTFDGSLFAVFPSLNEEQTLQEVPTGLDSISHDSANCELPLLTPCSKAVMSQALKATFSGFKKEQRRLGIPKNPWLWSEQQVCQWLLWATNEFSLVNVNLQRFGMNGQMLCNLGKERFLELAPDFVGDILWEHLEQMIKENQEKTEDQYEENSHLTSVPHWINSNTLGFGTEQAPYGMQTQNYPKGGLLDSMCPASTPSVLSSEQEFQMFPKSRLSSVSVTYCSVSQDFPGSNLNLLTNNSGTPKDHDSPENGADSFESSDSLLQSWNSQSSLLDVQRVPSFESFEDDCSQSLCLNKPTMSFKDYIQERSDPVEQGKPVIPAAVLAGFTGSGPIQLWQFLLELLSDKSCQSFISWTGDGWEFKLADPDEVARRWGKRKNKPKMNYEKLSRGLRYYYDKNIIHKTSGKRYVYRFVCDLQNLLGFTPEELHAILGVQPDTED
The following applies: protein: recombinant; tags: N-terminal GST; dsDNA, one strand shown. The method in brief:
as §1

In a further experiment the target is T9, SPDEF (Homo sapiens, UniProt O95238 1-335).
T9 sequence: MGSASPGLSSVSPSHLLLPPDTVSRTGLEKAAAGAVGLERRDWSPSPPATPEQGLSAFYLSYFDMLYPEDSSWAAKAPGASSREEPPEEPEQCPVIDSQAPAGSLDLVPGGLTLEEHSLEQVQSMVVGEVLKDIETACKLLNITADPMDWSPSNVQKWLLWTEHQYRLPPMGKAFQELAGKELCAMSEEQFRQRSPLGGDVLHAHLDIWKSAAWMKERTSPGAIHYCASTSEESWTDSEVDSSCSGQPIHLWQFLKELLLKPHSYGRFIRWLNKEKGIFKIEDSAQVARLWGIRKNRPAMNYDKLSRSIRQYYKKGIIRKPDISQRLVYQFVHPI
Conditions: protein: recombinant; tags: N-terminal GST; dsDNA, one strand shown. The essentials:
as §1

For another experiment, the target named is T10, ETV7 (Homo sapiens, UniProt Q9Y603 1-341).
T10 sequence: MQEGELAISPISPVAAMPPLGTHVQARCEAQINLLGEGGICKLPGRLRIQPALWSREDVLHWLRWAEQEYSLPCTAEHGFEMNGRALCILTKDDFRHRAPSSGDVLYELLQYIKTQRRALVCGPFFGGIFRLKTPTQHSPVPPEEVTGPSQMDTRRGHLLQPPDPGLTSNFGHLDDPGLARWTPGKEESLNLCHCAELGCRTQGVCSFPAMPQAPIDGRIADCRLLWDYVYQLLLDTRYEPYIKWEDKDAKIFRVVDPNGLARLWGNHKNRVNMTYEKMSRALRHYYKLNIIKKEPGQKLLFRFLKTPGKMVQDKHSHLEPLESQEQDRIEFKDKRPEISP
The following applies: protein: recombinant; tags: N-terminal GST; dsDNA, one strand shown. The method in brief: as §1

Another experiment addresses T11, ELF5 (Homo sapiens, UniProt Q9UKW6-2 1-255).
T11 sequence: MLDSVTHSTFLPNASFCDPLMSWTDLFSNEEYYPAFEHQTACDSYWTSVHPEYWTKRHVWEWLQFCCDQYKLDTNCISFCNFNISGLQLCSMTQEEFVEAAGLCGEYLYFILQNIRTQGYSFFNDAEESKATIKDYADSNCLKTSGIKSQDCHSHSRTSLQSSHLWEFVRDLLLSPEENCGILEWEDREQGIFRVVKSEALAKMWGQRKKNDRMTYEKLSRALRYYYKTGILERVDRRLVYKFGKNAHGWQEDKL
The following applies: protein: recombinant; tags: N-terminal GST; dsDNA, one strand shown. The essentials:
as §1

The next experiment concerns the target T12, ETV3 (Homo sapiens, UniProt P41162-2 1-143).
T12 sequence: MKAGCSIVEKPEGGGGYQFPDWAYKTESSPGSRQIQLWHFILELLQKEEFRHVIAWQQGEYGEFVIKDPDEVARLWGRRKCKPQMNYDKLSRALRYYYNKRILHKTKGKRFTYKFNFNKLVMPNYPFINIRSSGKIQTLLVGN
The following applies: protein: recombinant; tags: N-terminal GST; dsDNA, one strand shown. The essentials: as §1

The target of a further experiment is ETV6 (Homo sapiens, UniProt P41212 1-452). Conditions: protein: recombinant; tags: N-terminal GST; dsDNA, one strand shown. The method in brief:
as §1

Sequence of ETV6 (P41212 whole entry): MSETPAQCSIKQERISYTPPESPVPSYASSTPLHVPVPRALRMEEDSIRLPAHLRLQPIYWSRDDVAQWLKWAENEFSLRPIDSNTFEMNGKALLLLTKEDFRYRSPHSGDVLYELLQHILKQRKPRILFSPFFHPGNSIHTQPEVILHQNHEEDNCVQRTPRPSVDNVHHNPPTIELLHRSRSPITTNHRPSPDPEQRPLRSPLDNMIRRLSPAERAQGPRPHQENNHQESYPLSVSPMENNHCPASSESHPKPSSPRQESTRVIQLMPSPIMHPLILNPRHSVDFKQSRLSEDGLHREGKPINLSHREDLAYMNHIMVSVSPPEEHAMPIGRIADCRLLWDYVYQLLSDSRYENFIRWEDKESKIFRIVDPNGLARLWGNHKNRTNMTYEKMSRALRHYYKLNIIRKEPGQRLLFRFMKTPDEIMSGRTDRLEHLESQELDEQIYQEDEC
Sequence of ELF4 (Q99607 whole entry): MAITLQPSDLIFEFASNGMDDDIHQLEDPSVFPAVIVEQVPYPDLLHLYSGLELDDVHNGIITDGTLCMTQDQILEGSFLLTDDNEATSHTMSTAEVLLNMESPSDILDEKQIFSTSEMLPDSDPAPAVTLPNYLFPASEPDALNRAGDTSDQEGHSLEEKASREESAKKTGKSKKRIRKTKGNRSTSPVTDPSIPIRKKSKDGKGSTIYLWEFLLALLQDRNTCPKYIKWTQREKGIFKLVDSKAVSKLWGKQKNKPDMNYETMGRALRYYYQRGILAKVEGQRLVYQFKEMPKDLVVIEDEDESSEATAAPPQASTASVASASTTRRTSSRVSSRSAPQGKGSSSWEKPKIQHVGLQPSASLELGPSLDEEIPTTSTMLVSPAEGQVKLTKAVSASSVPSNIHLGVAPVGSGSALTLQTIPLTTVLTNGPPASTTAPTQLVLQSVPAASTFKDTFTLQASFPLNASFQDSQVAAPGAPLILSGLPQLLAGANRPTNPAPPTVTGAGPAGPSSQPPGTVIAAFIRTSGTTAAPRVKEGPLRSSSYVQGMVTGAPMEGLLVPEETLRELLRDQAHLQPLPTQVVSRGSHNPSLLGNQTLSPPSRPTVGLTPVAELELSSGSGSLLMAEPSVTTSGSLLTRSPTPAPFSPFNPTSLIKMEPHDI
Sequence of ETV1 (P50549 whole entry): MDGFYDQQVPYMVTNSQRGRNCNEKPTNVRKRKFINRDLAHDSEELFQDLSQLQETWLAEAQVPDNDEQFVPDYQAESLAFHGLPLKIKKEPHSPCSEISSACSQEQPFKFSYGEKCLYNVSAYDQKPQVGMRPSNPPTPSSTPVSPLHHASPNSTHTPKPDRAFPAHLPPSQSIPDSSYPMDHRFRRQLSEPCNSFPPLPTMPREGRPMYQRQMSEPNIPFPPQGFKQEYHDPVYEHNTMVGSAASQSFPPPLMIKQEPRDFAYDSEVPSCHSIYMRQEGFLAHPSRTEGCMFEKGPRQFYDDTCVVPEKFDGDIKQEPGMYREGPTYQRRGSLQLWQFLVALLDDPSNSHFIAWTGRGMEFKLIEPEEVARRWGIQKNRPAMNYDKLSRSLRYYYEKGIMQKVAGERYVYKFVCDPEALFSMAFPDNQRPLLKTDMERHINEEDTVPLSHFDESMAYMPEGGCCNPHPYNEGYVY
Sequence of ETV5 (P41161 whole entry): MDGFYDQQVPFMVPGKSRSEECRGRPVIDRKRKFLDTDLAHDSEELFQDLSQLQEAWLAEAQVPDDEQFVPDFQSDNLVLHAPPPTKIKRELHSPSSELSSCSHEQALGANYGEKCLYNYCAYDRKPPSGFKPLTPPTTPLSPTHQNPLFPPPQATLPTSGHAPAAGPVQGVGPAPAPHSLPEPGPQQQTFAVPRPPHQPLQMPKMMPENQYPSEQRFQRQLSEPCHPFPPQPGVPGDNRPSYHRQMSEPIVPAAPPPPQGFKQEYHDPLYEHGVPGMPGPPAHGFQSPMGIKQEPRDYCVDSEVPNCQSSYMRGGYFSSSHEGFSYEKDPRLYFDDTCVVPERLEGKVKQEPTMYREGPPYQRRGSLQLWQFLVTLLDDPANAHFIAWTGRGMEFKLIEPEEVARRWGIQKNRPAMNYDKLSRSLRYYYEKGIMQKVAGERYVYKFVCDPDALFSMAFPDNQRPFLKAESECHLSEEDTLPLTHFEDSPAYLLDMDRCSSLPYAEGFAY
Sequence of HSF1 (Q00613 whole entry): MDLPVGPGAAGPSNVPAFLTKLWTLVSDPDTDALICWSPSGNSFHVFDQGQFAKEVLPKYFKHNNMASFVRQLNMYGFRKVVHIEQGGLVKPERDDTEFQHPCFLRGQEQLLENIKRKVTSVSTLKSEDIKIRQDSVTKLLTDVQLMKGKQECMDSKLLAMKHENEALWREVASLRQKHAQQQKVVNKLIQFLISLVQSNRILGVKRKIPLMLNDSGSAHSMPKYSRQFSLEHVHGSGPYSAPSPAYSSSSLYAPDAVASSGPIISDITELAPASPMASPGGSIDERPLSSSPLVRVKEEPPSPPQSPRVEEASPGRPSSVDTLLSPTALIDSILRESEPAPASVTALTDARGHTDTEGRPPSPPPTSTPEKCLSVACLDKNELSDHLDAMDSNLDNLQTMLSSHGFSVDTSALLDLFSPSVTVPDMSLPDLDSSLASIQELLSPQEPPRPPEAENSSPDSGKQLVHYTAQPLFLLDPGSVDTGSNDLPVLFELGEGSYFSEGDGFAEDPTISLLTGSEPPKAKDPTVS
Sequence of CRX (O43186 whole entry): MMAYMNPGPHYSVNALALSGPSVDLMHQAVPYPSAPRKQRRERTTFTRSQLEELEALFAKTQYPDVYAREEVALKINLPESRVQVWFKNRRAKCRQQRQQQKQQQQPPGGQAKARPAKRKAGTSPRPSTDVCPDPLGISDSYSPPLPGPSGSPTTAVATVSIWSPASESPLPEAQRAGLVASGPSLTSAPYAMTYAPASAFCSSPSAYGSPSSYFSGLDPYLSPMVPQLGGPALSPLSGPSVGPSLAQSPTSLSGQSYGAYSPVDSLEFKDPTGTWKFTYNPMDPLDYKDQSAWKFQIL

As for TATCCA, the binding signal was 1.29 fold enrichment (6-mer frequency, TF over GST control) with FEV; 1.27 fold enrichment (6-mer frequency, TF over GST control) with ETV5; 1.49 fold enrichment (6-mer frequency, TF over GST control) with HSF1; 1.4 fold enrichment (6-mer frequency, TF over GST control) in the experiment with SPIC; 1.29 fold enrichment (6-mer frequency, TF over GST control) with ELF4; 1.33 fold enrichment (6-mer frequency, TF over GST control) with ELK4. The binding signal is 1.37 fold enrichment (6-mer frequency, TF over GST control) with ETV2; 1.31 fold enrichment (6-mer frequency, TF over GST control) with ELF3; 1.75 fold enrichment (6-mer frequency, TF over GST control) with CRX; 1.27 fold enrichment (6-mer frequency, TF over GST control) in the experiment with ETV1; 1.27 fold enrichment (6-mer frequency, TF over GST control) with ERF; 1.28 fold enrichment (6-mer frequency, TF over GST control) with ETV3L. Further, the binding signal is 1.28 fold enrichment (6-mer frequency, TF over GST control) with ETS2; 1.21 fold enrichment (6-mer frequency, TF over GST control) with SPDEF; 1.34 fold enrichment (6-mer frequency, TF over GST control) with ETV7; 1.27 fold enrichment (6-mer frequency, TF over GST control) in the experiment with ELF5; 1.23 fold enrichment (6-mer frequency, TF over GST control) with ETV3; 1.2 fold enrichment (6-mer frequency, TF over GST control) with ETV6.
